Screening results deposited in PubChem by National Center for Advancing Translational Sciences (NCATS).
Shown are actives, neighbours in structure and some others; about 19% of the full set was active somewhere.
MCF10A rerep – induces DNA re-replication in MCF 10a normal breast cells | MCF 10A DNA re-replication, Hoechst nuclear intensity, 48 h | Potency, µM (top dose mostly 46.1 µM), without a hit: at the highest dose activity, positive = re-replication, most hits filed as activators | actives 2.9% (n = 350,000); also: potency is read from the fitted curve at half-maximal effect; % of control where 0% means no effect; nearly all actives have a fitted effect of over 50% in size
TDP1 cell CPT – DT40-hTDP1 cell growth loss with CPT | Potency, µM (top dose mostly 46.2 µM), for inactives: at the top dose activity change, negative = growth inhibition, actives largely listed as inhibitors | actives 12% (n = 420,000) | AID 686979 | chicken DT40 Tdp1-/-;hTDP1 cells + 20 nM CPT, ATP luminescence, 48 h; also: potency is read from the fitted curve at half-maximal effect; % is scaled to controls: 0 for no effect and ±100 for the full control effect; nearly all actives have a fitted effect of over 55% in size
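Chicken DT40 Tdp1-/- cells complemented with human TDP1, 400 cells/well, exposed to compounds plus 20 nM camptothecin for at least 48 h at 37 C; viability read as ATP content by CellTiter-Glo luminescence.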
SW480 rerep – inducers of DNA re-replication in SW480 colon cancer cells. SW480 DNA re-replication, Hoechst DNA content imaging, 48 h. Potency, µM (doses to about 46.1 µM), without a hit: top-dose re-replication activation, usual class: activators. actives 1.8% (n = 340,000). AID 624297; also: potency is read from the fitted curve at half-maximal effect; % of control where 0% means no effect; nearly all actives have a fitted effect of over 55% in size
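SW480 cells exposed to compounds for 48 hr at 37 C, 5% CO2, then Hoechst-stained 40 min. Nuclear DNA content imaged by fluorescence scanning (405 nm excitation, 500-530 nm emission); re-replication scored as increased high-intensity nuclei.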
Chronic BCR inh – inhibitors of chronic active B-cell receptor signaling | ABC-DLBCL IkBa-CBG/CBR reporter, luminescence ratio, 4 h | Potency, µM (top dose mostly 46.1 µM), inactives show at the highest dose activity change, negative = inhibition, usual class: inhibitors | actives 0.05% (n = 340,000) | AID 493014; active = well fitted inhibition curve with a large enough effect in the signal ratio, with a control signal flat, not every such curve was filed as active; inconclusive = small, poorly fitted or top-dose-only effect, or effect the other way, or a change in a side signal; the % refers to the signal ratio;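 also: potency is read from the fitted curve at half-maximal effect; plate controls were basal doxycycline-induced cells for no effect and cells given 10 µM MG132 for full effect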
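TMD8 human ABC-DLBCL cells with doxycycline-inducible IκBα–green luciferase fusion and unfused red luciferase, in 0.5% FBS medium; compounds up to 46 uM, 4 h at 37C. Green/red luminescence ratio, filter-overlap corrected, fitted to concentration-response curves.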
IL-1B inflam inh – inhibitors of inflammasome signaling (IL-1 beta secretion); THP-1 LPS/ATP IL-1B secretion, AlphaLISA, 16 h; stronger effect = lower value; activity change, % at 57.5 µM; actives 4.7% (n = 360,000); in the data active = activity change below about -50%; inconclusive = mostly about -30% to -49%; also: % is scaled to controls: 0 for no effect and ±100 for the full control effect
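Secreted IL-1B measured by AlphaLISA bead assay after 16 h compound exposure of THP-1 cells; compounds (final up to 57.5 uM) added 1 h before LPS (250 ng/mL) and ATP (1.25 mM) stimulation; lower signal means less secretion.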
TDP1 cell noCPT – qHTS for Inhibitors of human tyrosyl-DNA phosphodiesterase 1 (TDP1): qHTS in cells in absence of CPT. DT40 Tdp1-/- hTDP1 cells, no CPT, ATP luminescence, 48 h. Potency, µM (top dose mostly 46.2 µM), inactives show at the top dose activity change, negative = growth inhibition, actives largely listed as inhibitors. actives 15% (n = 420,000). AID 686978, 2013; also: potency is read from the fitted curve at half-maximal effect; % is scaled to controls: 0 for no effect and ±100 for the full control effect; nearly all actives have a fitted effect of over 55% in size
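Camptothecin absent (DMSO only). Human TDP1-complemented DT40 knockout cells, 400 cells/well, 37 °C for minimum 48 hr; ATP measured via CellTiter-Glo, 30 min dark incubation, luminescence.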
Active calls of the source: *; [ ] = dose if it differs, or a comment. Unless noted, calls follow the shape of the dose curve; as a rule, active = well fitted curve in the direction sought with a large enough effect; inconclusive = small, poorly fitted or top-dose-only effect, or another doubt; inactive = no such curve, though single readings can be large; an effect the other way counts as inactive or inconclusive.

CSc1ccccc1OCc1cc(C(=O)N(C)Cc2ccncn2)no1 was read as MCF10A rerep -4%, TDP1 cell CPT -16%, SW480 rerep 8%, Chronic BCR inh 2%, IL-1B inflam inh 2 and TDP1 cell noCPT -16%.
For CN(Cc1ccccc1)C(=O)c1c[nH]c2ccc(S(=O)(=O)Nc3ccccc3F)cc2c1=O the results were TDP1 cell CPT -3% and TDP1 cell noCPT inconclusive.
COC1=CC(=O)C(C2CC(=O)c3c(O)cc(O)cc3O2)=CC1=O (centres undefined) was read as MCF10A rerep 6%, TDP1 cell CPT 3.7µM*, SW480 rerep inconclusive, IL-1B inflam inh -97* and TDP1 cell noCPT 2.6µM*.
Screening COc1ccccc1C(CNC(=O)CN1C(=O)NC(C)(c2ccc3ccccc3c2)C1=O)N1CCCC1 (centres undefined) returned MCF10A rerep 13%, TDP1 cell CPT inconclusive, SW480 rerep -3%, IL-1B inflam inh -18 and TDP1 cell noCPT inconclusive.
For CCCCNC(=O)c1ccc2c(c1)NC(=O)C(CS(=O)(=O)Cc1cccc(C)c1)N2 (centres undefined) the results were TDP1 cell CPT -15% and TDP1 cell noCPT inconclusive.
Screening O=C(CN1CCC(C(O)(c2ccccc2)c2ccccc2)CC1)Nc1cc(Cl)ccc1Cl returned MCF10A rerep -46%, TDP1 cell CPT inconclusive, SW480 rerep inconclusive, Chronic BCR inh 0%, IL-1B inflam inh -67* and TDP1 cell noCPT 20µM*.
Screening CCCn1c(NC(=O)c2ccc(Cl)c(S(=O)(=O)N3CCCC3)c2)nc2ccccc21 returned MCF10A rerep 14%, TDP1 cell CPT 23µM*, SW480 rerep 6%, Chronic BCR inh inconclusive, IL-1B inflam inh -13 and TDP1 cell noCPT 16µM*.
Screening CCCN(C(=O)C1CCN(S(=O)(=O)c2c(C)noc2/C=C/c2ccc(C)cc2)CC1)c1ccccc1F returned TDP1 cell CPT inconclusive and TDP1 cell noCPT 23µM*.
Screening C=CCN(c1ccccc1)S(=O)(=O)c1cccc(C(=O)Nc2ccc(N3CCOCC3)cc2)c1 returned MCF10A rerep 12%, TDP1 cell CPT 9.2µM*, SW480 rerep inconclusive, Chronic BCR inh -7%, IL-1B inflam inh 0 and TDP1 cell noCPT 2.6µM*.
Screening COc1ccc2cc3c(N)nn(C(=O)c4ccc(OC)c(OC)c4)c3nc2c1 returned TDP1 cell CPT -11%, Chronic BCR inh -2% and TDP1 cell noCPT -18%.
For COc1ccc(Nc2cccc3ccccc23)cc1 the results were MCF10A rerep -14%, TDP1 cell CPT inconclusive, SW480 rerep inconclusive, Chronic BCR inh -9%, IL-1B inflam inh 0 and TDP1 cell noCPT inconclusive.
CC(=O)Oc1oc(-c2ccccc2)nc1C=Nc1ccc(N(C)C)cc1 was read as MCF10A rerep 15%, TDP1 cell CPT inconclusive, SW480 rerep -95%, Chronic BCR inh 0%, IL-1B inflam inh 16 and TDP1 cell noCPT inconclusive.
COc1ccc(NC(=O)CSc2nnc(-c3cccs3)n2N)c(OC)c1 was read as MCF10A rerep 1%, TDP1 cell CPT 4%, SW480 rerep -4%, Chronic BCR inh 19%, IL-1B inflam inh -8 and TDP1 cell noCPT 1%.
For O=C(CCN1C(=O)/C(=C/c2ccccc2Cl)SC1=S)NCCc1ccc(O)cc1 the results were MCF10A rerep inconclusive, TDP1 cell CPT inconclusive, SW480 rerep -6%, Chronic BCR inh -5%, IL-1B inflam inh inconclusive and TDP1 cell noCPT 9.2µM*.
`CN(c1cccc(Cl)c1)S(=O)(=O)c1cccc(C(=O)Nc2nc3ccccc3[nH]2)c1` gave MCF10A rerep 8.2µM*, TDP1 cell CPT 21µM*, SW480 rerep inconclusive, Chronic BCR inh inconclusive, IL-1B inflam inh -62* and TDP1 cell noCPT 23µM*.
